Measured values taken from the supplement of paper PMC10849652.
Of roughly 7,900 targets only a part is listed; those with a hit were picked by preference. About 0.6% of all pairs of compound and target were hits.

Columns and labels:
Assay in all cases: log2 fold change, soluble protein after heating vs DMSO (PISA); higher = thermal stabilisation; K562 cells, 10 uM, 30 min; active = over 0.2 and 3.5 SD of the protein, either way, in both replicates (recomputed)
erlotinib = compound: C#Cc1cccc(Nc2ncnc3cc(OCCOC)c(OCCOC)cc23)c1 [erlotinib]
How it was run: (§1)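 Thermal stability values are relative to control samples and come from duplicates. They are expressed as log2 fold changes. For measurement, K562 cells (2×10^6 cells/mL) received 10 μM compound for 30 min, and aliquots were heated for 3 min over 48°C-58°C, pooled, and extracted at 4°C in PBS with 0.5% NP-40. Soluble protein, the supernatant after 21,000xg for 90 min, was quantified by TMTpro 16plex LC-MS/MS with equalised channel sums.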

[1] = compound: C1=CC(=CC=C1C2=NC3=C(N2)C=C(C=C3)C(=O)N)OC4=CC=C(C=C4)Cl
How it was run: as §1

[2] = compound: C1=CC2=NC=CN=C2C=C1/C=C/3\C(=O)NC(=O)S3
How it was run: as §1

[3] = compound: C1=CC=C(C=C1)C2=NC(=C(N2)C3=CC=NC=C3)C4=CC(=C(C=C4)Cl)O
How it was run: as §1

[4] = compound: C1CCN(C1)C(=O)NC2=CC=CC(=C2)NC3=NC=C(C(=N3)NCCC4=CN=CN4)Br
How it was run: as §1

[5] = compound: C1CN(CCC1(CC2=CC=C(C=C2)Cl)N)C3=NC=NC4=C3C=CN4
How it was run: as §1

IRAK-1-4 Inhibitor I = compound: C1COCCN1CCN2C3=CC=CC=C3N=C2NC(=O)C4=CC(=CC=C4)[N+](=O)[O-] [IRAK-1-4 Inhibitor I]
How it was run: as §1

ibrutinib = compound: C=CC(=O)N1CCC[C@@H](n2nc(-c3ccc(Oc4ccccc4)cc3)c3c(N)ncnc32)C1 [ibrutinib]
How it was run: as §1

ralimetinib = compound: CC(C)(C)Cn1c(N)nc2ccc(-c3[nH]c(C(C)(C)C)nc3-c3ccc(F)cc3)nc21 [ralimetinib]
How it was run: as §1

[6] = compound: CC(C)C1=C2N=C(C=C(N2N=C1)NCC3=CC=CC=C3)NCCCCCCN
How it was run: as §1

[7] = compound: CC(C)C[C@@H](C=O)NC(=O)[C@H](CC(C)C)NC(=O)[C@H](CC(C)C)NC(=O)OCc1ccccc1
How it was run: as §1

pinometostat = compound: CC(C)N(C[C@H]1O[C@@H](n2cnc3c(N)ncnc32)[C@H](O)[C@@H]1O)[C@H]1C[C@@H](CCc2nc3cc(C(C)(C)C)ccc3[nH]2)C1 [pinometostat]
How it was run: as §1

[8] = compound: CC1=C(C(CC(=O)N1)C2=CC=C(C=C2)C(F)(F)F)C(=O)NC3=C(C=C4C(=C3)C=NN4)F
How it was run: as §1

[9] = compound: CC1=C(C2=C(C=C1)C(=O)C3=CC=CC=C3N2CCCN)C
How it was run: as §1

[10] = compound: C1=CC(=C(C=C1Cl)C2=NC3=NC=CN=C3C(=N2)NC4=CC=NC=C4)F
How it was run: as §1

[11] = compound: CC(C)(O)CC(=O)NCCn1ccc2ncnc(Nc3ccc(Oc4cccc(C(F)(F)F)c4)c(Cl)c3)c21
How it was run: as §1

[12] = compound: C/C(=N\NC(=O)C1=CC(=CC=C1)S(=O)(=O)N2CCOCC2)/C3=C(C=CC(=C3)Cl)O
How it was run: as §1

[13] = compound: C1=CC2=C(C=CC(=C2)/C=C\3/C(=O)NC(=NCC4=CC=CS4)S3)N=C1
How it was run: as §1

[14] = compound: C1=CC=C2C(=C1)C3=NNC4=CC=CC(=C43)C2=O
How it was run: as §1

[15] = compound: CC(=O)c1cnc2ccc(-c3cc(Cl)c(O)c(Cl)c3)nc2c1N[C@H]1CC[C@H](CN(C)C)CC1
How it was run: as §1

Measured: log2 fold change

FBXO9 (UniProt Q9UK97)
Chain of UniProt Q9UK97 (Q9UK97 whole entry, looked up): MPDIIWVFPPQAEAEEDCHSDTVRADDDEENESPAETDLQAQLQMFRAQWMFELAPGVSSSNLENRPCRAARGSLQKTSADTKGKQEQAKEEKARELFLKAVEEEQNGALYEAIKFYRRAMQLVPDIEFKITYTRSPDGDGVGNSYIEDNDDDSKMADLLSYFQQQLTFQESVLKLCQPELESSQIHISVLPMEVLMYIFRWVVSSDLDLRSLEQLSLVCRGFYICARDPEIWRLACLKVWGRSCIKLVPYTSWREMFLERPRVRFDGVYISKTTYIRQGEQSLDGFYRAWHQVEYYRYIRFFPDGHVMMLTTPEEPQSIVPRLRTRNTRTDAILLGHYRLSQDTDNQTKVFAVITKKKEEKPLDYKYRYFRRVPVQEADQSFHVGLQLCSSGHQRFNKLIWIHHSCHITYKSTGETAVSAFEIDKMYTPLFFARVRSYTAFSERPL
inactive: erlotinib -0.017 | [1] 0.137 | [2] -0.022 | [3] 0.03 | [4] -0.098 | [5] -0.037 | IRAK-1-4 Inhibitor I -0.034 | ibrutinib -0.119 | ralimetinib 0.137 | [6] -0.101 | [7] 0.088 | pinometostat 0.038 | [8] -0.062 | [9] 0.137

GINS2 (UniProt Q9Y248)
Chain of UniProt Q9Y248 (Q9Y248 whole entry, looked up): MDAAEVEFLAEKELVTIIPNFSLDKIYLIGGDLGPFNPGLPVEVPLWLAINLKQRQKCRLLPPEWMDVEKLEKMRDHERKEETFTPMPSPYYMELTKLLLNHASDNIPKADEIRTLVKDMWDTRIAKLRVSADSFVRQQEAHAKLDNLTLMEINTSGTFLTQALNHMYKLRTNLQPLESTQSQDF
inactive: erlotinib 0.076 | [10] 0.083 | [1] -0.045 | [2] -0.008 | [3] 0.203 | [4] -0.089 | [5] -0.034 | IRAK-1-4 Inhibitor I 0 | ibrutinib -0.033 | ralimetinib 0.024 | [11] -0.02 | [6] -0.081 | [7] -0.042 | pinometostat -0.067 | [8] -0.057 | [9] 0.113

FMR1 (UniProt Q06787)
inactive: erlotinib -0.301 | [1] 0.154 | [3] -0.121 | IRAK-1-4 Inhibitor I 0.091 | ralimetinib 0.036 | [6] 0.149 | [7] 0.056 | pinometostat 0.153

HBZ, A0A494C057
inactive: erlotinib 0.141 | [1] -0.062 | [2] -0.055 | ibrutinib 0.284 | [6] -0.054 | [8] -0.145

GNL3 (UniProt Q9BVP2)
active: [12] -0.562
inactive: [10] 0.165 | [13] 0.149 | [2] -0.054 | [14] 0.053 | [4] -0.048 | [5] 0.142 | ibrutinib 0.047 | [15] 0.012 | [11] -0.007 | [8] 0.029 | [9] 0.066

IDH3A isoform 2 (UniProt P50213)
Chain of UniProt P50213 (P50213 whole entry, looked up): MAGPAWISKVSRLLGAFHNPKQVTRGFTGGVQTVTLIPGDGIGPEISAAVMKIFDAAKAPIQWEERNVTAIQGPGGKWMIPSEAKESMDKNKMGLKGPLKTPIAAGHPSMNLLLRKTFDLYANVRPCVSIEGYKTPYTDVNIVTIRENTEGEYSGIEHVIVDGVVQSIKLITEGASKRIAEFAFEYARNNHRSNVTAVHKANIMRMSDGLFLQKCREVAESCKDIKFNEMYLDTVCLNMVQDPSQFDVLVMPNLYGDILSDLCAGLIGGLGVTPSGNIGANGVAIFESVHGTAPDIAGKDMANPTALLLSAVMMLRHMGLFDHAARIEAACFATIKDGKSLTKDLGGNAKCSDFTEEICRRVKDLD
active: [12] -0.572
inactive: erlotinib 0.132 | [1] -0.084 | [13] 0.135 | [2] -0.017 | [14] 0.039 | [4] -0.052 | [5] 0.164 | IRAK-1-4 Inhibitor I 0.196 | ibrutinib 0.008 | [15] -0.004 | [6] 0.153 | pinometostat 0.011 | [8] -0.033 | [9] 0.059

FAT1 (UniProt Q14517)
active: ralimetinib -0.448
inactive: erlotinib -0.06 | [10] -0.062 | [1] 0.161 | [2] -0.08 | [3] 0.045 | [4] -0.123 | [5] 0.066 | IRAK-1-4 Inhibitor I 0.028 | ibrutinib 0.151 | [11] 0.01 | [6] 0.162 | [7] 0.683 | pinometostat -0.095 | [8] 0.019 | [9] 0.091

GOLGA8R (UniProt I6L899)
Chain of UniProt I6L899 (I6L899 whole entry, looked up): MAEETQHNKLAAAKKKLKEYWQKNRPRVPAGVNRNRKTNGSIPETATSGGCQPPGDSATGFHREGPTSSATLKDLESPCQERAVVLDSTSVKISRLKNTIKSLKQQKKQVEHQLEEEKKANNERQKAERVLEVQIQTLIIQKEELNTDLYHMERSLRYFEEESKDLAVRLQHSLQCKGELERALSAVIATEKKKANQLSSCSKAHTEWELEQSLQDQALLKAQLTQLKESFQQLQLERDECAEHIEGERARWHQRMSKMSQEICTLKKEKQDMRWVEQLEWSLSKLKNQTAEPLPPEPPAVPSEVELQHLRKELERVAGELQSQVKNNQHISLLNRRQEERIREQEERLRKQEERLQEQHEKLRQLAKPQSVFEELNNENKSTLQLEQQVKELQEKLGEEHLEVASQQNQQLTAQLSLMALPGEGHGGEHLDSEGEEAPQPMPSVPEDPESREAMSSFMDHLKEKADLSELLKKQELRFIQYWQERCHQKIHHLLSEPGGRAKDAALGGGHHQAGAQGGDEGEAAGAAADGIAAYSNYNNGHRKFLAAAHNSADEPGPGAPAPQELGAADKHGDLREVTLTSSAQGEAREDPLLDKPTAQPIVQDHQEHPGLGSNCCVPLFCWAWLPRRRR
inactive: erlotinib 0.377 | [12] -0.394 | [1] -0.019 | [13] 0.078 | [2] -0.008 | [3] 0.058 | [14] -0.049 | [4] -0.097 | [5] 0.302 | IRAK-1-4 Inhibitor I 0.003 | ibrutinib 0.04 | [15] -0.106 | ralimetinib 0.247 | [6] 0.227 | [7] 0.177 | pinometostat 0.035 | [9] 0.201

HEATR3 (UniProt Q7Z4Q2)
Chain of UniProt Q7Z4Q2 (Q7Z4Q2 whole entry, looked up): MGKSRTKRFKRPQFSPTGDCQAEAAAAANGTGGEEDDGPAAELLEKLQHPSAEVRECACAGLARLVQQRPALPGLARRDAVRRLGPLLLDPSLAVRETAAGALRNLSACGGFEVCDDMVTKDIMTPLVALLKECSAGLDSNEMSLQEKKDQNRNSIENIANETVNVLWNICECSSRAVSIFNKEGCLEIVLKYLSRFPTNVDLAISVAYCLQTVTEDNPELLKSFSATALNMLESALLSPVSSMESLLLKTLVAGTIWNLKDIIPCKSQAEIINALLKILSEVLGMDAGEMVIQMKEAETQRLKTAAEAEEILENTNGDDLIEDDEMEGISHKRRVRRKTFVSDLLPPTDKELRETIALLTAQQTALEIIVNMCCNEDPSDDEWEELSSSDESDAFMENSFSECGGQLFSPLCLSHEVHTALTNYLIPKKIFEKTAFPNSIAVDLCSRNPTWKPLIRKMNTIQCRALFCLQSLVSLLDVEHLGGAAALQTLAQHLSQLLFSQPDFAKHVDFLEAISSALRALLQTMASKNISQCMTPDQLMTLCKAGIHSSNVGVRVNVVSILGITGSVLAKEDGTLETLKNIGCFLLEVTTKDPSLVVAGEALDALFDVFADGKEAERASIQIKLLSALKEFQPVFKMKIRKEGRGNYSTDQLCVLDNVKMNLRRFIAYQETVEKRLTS
inactive: erlotinib -0.002 | [10] -0.013 | [1] 0.013 | [2] -0.044 | [3] 0.062 | [4] -0.113 | [5] 0.032 | IRAK-1-4 Inhibitor I -0.08 | ibrutinib 0.006 | ralimetinib 0.07 | [11] -0.125 | [7] -0.137 | pinometostat -0.032 | [8] 0.216 | [9] -0.196
active: [6] -0.319

GPNMB (UniProt Q14956)
Chain of UniProt Q14956 (Q14956 whole entry, looked up): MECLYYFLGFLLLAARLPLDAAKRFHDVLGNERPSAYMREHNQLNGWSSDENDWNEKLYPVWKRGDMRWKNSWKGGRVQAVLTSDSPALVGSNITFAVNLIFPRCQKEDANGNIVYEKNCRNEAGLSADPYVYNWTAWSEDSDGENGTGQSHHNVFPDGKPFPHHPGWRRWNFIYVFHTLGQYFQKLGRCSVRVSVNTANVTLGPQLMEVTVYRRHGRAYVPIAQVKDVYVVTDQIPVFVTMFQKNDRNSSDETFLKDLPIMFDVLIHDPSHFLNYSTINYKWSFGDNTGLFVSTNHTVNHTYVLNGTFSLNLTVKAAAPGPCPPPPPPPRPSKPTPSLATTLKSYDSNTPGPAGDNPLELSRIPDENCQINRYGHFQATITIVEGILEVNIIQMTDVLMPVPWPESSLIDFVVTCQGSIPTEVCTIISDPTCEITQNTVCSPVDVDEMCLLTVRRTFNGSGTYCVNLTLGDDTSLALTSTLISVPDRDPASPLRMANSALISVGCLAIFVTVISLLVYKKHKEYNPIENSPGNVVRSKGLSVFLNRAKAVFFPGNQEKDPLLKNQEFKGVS
inactive: erlotinib 0.286 | [10] -0.281 | [1] -0.046 | [11] 0 | [6] 0.108

H3-3A (UniProt P84243)
inactive: erlotinib 0.085 | [1] -0.035 | [2] -0.1 | [4] 0.049 | [5] -0.218 | ibrutinib -0.016 | [6] -0.07 | [8] -0.004
active: [9] 0.656

GREB1 (UniProt Q4ZG55)
active: [12] -0.751
inactive: erlotinib 0.218 | [10] 0 | [1] -0.132 | [13] 0.092 | [14] -0.044 | [4] -0.06 | [5] 0.291 | IRAK-1-4 Inhibitor I 0.04 | [15] 0.037 | [11] -0.032 | [6] 0.26 | pinometostat -0.095 | [9] 0.066

FUNDC1 (UniProt Q8IVP5)
active: [2] 0.597
inactive: ibrutinib -0.023

HNRNPK isoform 3 (UniProt P61978)
inactive: erlotinib 0.101 | [10] -0.102 | [1] -0.032 | [2] 0.06 | [3] -0.024 | [4] -0.027 | [5] -0.052 | IRAK-1-4 Inhibitor I -0.011 | ibrutinib -0.001 | ralimetinib 0.03 | [11] 0.087 | [6] 0.075 | [7] 0.041 | pinometostat -0.021 | [8] -0.039 | [9] 0.21

GAB2 (UniProt Q9UQC2)
inactive: erlotinib -0.035 | [12] 0.149 | [10] -0.033 | [1] 0.231 | [13] -0.04 | [3] -0.294 | [14] -0.196 | [4] -0.29 | [5] 0.012 | IRAK-1-4 Inhibitor I -0.097 | [15] -0.573 | ralimetinib 0.059 | [11] -0.242 | [6] -0.616 | [7] 0.094 | pinometostat 0.081 | [9] 0.004

GTF3A (UniProt Q92664)
inactive: erlotinib -0.048 | [12] -0.117 | [10] 0.095 | [1] 0.116 | [13] 0.157 | [2] 0.004 | [14] -0.115 | [4] -0.019 | [5] 0.174 | IRAK-1-4 Inhibitor I 0.034 | ibrutinib -0.013 | [15] 0.065 | [11] -0.084 | [6] -0.036 | pinometostat 0.004 | [8] 0.249 | [9] 0.107

FOXO3 (UniProt O43524)
Chain of UniProt O43524 (O43524 whole entry, looked up): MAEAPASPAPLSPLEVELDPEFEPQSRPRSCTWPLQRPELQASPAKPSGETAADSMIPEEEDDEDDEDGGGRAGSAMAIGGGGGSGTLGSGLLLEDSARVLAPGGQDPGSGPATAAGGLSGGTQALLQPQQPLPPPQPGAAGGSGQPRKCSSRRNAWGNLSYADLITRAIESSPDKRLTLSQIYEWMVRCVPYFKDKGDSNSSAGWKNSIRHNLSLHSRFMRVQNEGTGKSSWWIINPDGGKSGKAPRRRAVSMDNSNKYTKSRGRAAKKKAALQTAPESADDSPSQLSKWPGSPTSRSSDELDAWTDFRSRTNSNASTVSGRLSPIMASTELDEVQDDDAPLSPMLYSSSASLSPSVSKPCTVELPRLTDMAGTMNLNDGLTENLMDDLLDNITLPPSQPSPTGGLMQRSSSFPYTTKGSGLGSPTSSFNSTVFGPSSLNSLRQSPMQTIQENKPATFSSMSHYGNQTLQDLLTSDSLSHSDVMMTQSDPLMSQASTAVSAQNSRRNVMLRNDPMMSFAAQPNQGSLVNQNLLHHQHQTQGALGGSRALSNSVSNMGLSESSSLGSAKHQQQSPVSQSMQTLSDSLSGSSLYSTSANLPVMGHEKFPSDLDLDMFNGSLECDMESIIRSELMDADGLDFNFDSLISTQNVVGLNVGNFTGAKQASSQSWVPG
inactive: erlotinib 0.026 | [12] -0.007 | [10] -0.025 | [1] -0.079 | [13] 0.027 | [3] -0.035 | [14] 0.038 | [4] -0.224 | [5] -0.283 | IRAK-1-4 Inhibitor I -0.046 | [15] -0.427 | ralimetinib -0.083 | [11] 0.086 | [6] -0.091 | [7] 0.234 | pinometostat 0 | [9] 0.081

GPS2 (UniProt Q13227)
Chain of UniProt Q13227 (Q13227 whole entry, looked up): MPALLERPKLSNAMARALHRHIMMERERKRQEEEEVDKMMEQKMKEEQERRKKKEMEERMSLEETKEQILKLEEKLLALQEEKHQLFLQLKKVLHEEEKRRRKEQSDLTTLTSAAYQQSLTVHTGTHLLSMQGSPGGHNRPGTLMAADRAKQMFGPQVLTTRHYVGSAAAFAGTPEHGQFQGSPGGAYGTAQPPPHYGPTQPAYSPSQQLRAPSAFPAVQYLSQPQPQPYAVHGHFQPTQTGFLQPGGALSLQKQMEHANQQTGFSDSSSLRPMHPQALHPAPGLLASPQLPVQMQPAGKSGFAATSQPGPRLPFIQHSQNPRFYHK
inactive: erlotinib -0.124 | [10] 0.066 | [1] -0.046 | [2] 0.05 | [3] -0.046 | [4] 0.262 | [5] 0.029 | IRAK-1-4 Inhibitor I -0.013 | ibrutinib -0.006 | ralimetinib -0.19 | [11] -0.052 | [6] 0.027 | [7] -0.069 | pinometostat 0.019 | [8] 0.006 | [9] -0.135

GEMIN2 (UniProt O14893)
Chain of UniProt O14893 (O14893 whole entry, looked up): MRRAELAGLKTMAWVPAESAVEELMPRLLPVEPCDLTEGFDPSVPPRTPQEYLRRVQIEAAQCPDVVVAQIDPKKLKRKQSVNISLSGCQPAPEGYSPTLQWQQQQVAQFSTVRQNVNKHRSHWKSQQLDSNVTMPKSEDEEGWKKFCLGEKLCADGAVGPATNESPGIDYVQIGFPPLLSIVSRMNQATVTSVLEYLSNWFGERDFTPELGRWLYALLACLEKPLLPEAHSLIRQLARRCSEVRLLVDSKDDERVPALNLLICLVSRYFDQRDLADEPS
active: [10] -0.428
inactive: [12] -0.086 | [13] 0.057 | [2] -0.013 | [3] -0.069 | [14] -0.042 | IRAK-1-4 Inhibitor I -0.046 | ibrutinib 0.055 | [15] -0.061 | ralimetinib 0.049 | [11] -0.307 | [7] 0.012 | pinometostat -0.096 | [8] 0.044

GOLGA6B (UniProt A6NDN3)
Chain of UniProt A6NDN3 (A6NDN3 whole entry, looked up): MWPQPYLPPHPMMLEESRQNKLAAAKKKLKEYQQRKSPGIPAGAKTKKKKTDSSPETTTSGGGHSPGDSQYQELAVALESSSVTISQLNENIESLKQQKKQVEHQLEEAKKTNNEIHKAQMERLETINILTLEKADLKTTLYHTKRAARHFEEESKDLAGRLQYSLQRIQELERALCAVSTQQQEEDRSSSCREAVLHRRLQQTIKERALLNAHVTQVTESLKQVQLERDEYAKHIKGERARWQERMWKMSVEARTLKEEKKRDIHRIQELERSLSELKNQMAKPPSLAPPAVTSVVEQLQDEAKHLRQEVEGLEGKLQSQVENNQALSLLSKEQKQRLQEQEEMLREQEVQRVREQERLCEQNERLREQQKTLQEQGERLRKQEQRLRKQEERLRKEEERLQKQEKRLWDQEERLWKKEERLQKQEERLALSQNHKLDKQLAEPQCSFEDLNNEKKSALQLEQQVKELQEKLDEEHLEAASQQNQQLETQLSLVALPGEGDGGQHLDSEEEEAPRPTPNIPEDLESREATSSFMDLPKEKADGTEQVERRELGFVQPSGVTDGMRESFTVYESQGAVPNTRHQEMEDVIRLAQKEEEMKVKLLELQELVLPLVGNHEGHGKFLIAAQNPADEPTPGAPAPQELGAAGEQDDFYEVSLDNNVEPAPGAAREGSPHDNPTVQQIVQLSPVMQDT
inactive: erlotinib -0.069 | [10] -0.054 | [1] 0.116 | [2] 0.036 | IRAK-1-4 Inhibitor I -0.034 | ibrutinib 0.013 | [11] 0.025 | [6] 0.165 | pinometostat -0.137 | [8] -0.19
